Measurements published in publication PMC4336329 (PLoS ONE, 2015).
Hit rate of the full screen: of about 310,000 compounds, about 14,000 (4.5%) showed an effect of 50% or more. Effects have a minus sign here. This excerpt belongs to a sample that is enriched for strong results.

Target: human ether-à-go-go-related gene (hERG) potassium channel (human, UniProt Q12809)
Assay: primary screen, population patch clamp on CHO cells stably expressing hERG; higher = less effect of the substance
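Also: peak tail current of the secondary pulse compared with the same well before compound.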

Chain of human ether-à-go-go-related gene (hERG) potassium channel (Q12809 whole entry, looked up): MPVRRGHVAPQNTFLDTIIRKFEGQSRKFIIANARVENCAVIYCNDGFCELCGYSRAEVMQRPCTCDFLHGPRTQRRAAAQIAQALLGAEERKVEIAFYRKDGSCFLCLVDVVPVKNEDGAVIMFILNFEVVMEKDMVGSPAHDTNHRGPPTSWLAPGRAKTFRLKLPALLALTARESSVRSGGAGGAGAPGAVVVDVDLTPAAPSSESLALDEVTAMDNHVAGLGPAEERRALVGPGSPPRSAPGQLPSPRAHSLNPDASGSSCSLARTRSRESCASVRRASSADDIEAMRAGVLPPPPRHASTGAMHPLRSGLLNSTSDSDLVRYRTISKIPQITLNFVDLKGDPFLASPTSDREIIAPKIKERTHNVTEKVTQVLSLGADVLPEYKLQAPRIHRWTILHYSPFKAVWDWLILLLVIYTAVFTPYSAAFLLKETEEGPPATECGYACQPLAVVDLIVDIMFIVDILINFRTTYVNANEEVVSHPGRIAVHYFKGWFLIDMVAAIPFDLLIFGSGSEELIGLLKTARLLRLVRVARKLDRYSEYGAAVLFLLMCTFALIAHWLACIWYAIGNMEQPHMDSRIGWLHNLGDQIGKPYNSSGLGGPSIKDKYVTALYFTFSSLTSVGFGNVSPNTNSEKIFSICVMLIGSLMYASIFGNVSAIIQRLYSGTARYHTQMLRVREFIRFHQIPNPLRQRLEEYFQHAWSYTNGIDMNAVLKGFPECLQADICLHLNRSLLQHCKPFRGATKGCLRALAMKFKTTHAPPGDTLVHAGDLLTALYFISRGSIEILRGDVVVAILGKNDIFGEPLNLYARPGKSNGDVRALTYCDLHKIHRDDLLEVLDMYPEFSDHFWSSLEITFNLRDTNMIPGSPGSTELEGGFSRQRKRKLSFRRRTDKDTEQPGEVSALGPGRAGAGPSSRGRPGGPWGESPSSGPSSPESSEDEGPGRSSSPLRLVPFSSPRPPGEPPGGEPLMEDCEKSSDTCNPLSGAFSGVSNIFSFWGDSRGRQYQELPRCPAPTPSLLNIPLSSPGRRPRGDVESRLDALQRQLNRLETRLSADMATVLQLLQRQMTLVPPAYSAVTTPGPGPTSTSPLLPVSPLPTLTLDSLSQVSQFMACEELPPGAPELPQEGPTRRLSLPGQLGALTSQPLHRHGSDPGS

| Compound | hERG current change (%, negative = inhibition) at 10uM |
| --- | --- |
| O=C(CN1CCN(C(=O)C2COc3ccccc3O2)CC1)Nc1ccccc1 (stereo not shown) | -66.2% |
| N#CC(C#N)=Cc1cc2ccccc2nc1N1CCCCC1 | 2.22% |
| CCOC(=O)c1[nH]c2ccc(OC)cc2c1N=CN(C)C | -7.13% |
| Cn1c(Cn2nnc3ccccc32)nnc1SCC(=O)N1c2ccccc2Sc2ccccc21 | -22.1% |
| O=C(CCCN1CCC(NC(=O)c2ccccc2)CC1)c1ccc(Cl)cc1 | -77.8% |
| O=C(O)c1ccccc1-c1ccccc1C(=O)Nc1ccc2c(c1)[nH]c(=O)c1ccccc12 | 24.5% |
| O=C(O)c1ccc(Cl)c(S(=O)(=O)N2CCCCCC2)c1 | -8.34% |
| CCOC(=O)N1CCN(c2nc(=S)n(-c3ccccc3)c(C)c2C(C)=O)CC1 | -2.56% |
| N/C(Cc1ccc([N+](=O)[O-])cc1)=N\OC(=O)COc1ccc2ccccc2c1 | -14.4% |
| O=C(NCc1ccc(F)cc1)C(=O)NCC1OCCN1C(=O)c1ccc(Cl)cc1 (stereo not shown) | -43.2% |
| CN(C)S(=O)(=O)c1cc(C(=O)OCCn2cnc3c2c(=O)n(C)c(=O)n3C)ccc1Cl | -39.7% |
| CC1(OC(=O)C2CCCC2)C(=O)C=C2C=C(c3ccsc3)N(Cc3ccco3)C=C2C1=O (stereo not shown) | -23.2% |
| CC1(C)CN(c2cccc(Br)c2)C1=O | 7.96% |
| C=CCNC(=O)CN1CCC(O)(c2ccccc2)CC1 | 4.87% |
| Cc1ccc(-n2c(C)nc3ccccc3c2=O)cc1C | -52.2% |
| CCn1ncc(Br)c1C(=O)Nc1cc(C(=O)OC)ccc1C(=O)OC | -3.95% |
| CCCN(N=Nc1cccc([N+](=O)[O-])c1)c1cccc([N+](=O)[O-])c1 | 3.14% |
| COCCn1c(=N)c(C(=O)NCc2ccco2)cc2c(=O)n3ccccc3nc21 | -78.1% |
| CS(=O)(=O)Nc1ccc(C2=NN(S(=O)(=O)c3ccccc3)C(c3cccs3)C2)cc1 (stereo not shown) | -70.3% |
| Cc1ccc(C(=O)N(C)c2ccc(OCC(=O)N3c4ccc(C)cc4C4CN(C)CCC43)cc2)cc1.Cl (stereo not shown) | -25.5% |
| CCN(C(=O)CSc1nc2nc(C)cc(C)n2n1)C1CCS(=O)(=O)C1 (stereo not shown) | 20.5% |
| CC(=O)c1ccc(OCC(O)CN2CCN(c3ccc(F)cc3)CC2)cc1.Cl (stereo not shown) | -67.4% |
| O=c1c2ccccc2c2ccccc2c(=O)n1Cc1ccco1 | 3.47% |
| O=C(NC1CCCN(C2Cc3ccccc3C2)C1)c1ccc(F)cc1Cl (stereo not shown) | -71.1% |
| COc1ccccc1NS(=O)(=O)c1ccc(C)c(C(=O)NCC2(N(C)C)CCCCC2)c1 | -42.9% |
| Cc1cc(NC(=O)Nc2ccc(Cl)c(Cl)c2)n(-c2ccccc2)n1 | 13.9% |
| Cc1ccc2nc3c(cc(C(=O)NCc4ccco4)c(=N)n3C3CCCC3)c(=O)n2c1 | -75.8% |
| COc1ccc(NC(=S)NCCN2CCC(C)CC2)cc1Cl | -30.5% |

| Compound | hERG current change (%, negative = inhibition) at 10uM |
| --- | --- |
| CSCCC(NC(=O)c1ccccc1Cl)C(=O)N1CCN(C(C)=O)CC1 (stereo not shown) | -26.9% |
| Cc1ccc(NC(=O)c2ccccc2NS(=O)(=O)c2ccc(F)cc2)cc1S(=O)(=O)N1CCCCC1 | 3.17% |
| Cl.OC(COCc1ccc(Cl)cc1)CN1CCN(c2ccccn2)CC1 (stereo not shown) | -66.4% |
| O=C(Cc1ccc(-c2ccccc2)cc1)Nc1ccccc1 | 19.1% |
| O=C(CNC(=O)/C(=C\c1ccc(F)cc1)NC(=O)c1ccccc1)OCc1ccccc1 | -80.7% |
| CCc1nc(SCc2ccccn2)c2c(=O)n(C)c(=O)n(C)c2n1 | 0.896% |
| Cc1ccc(CNC(=O)[C@@H](NC(=O)Cc2ccccc2)C(C)C)cc1 | 6.89% |
| CC(C)N1CCC(N2CCN(Cc3ccc(Oc4ncccn4)cc3)CC2CCO)CC1 (stereo not shown) | 23.9% |
| Cc1cccc2c1-c1sc(C(=O)N3CCCCC3)cc1CO2 | -18.6% |
| Cc1ccc(C(C)(C)C)cc1S(=O)(=O)Nc1ncnc2sccc12 | 12.2% |
| CC(=O)N1CCN(Cc2nc3cc(NC(=O)c4ccc(F)cc4)ccc3n2C)CC1 | -8.9% |
| Cc1cc(-c2nn(-c3ccccc3F)cc2CN2CCCC(CO)C2)c(C)s1 (stereo not shown) | -7.33% |
| COc1ccc(OCCCCN(C)Cc2ccccc2)cc1.O=C(O)C(=O)O | -45.7% |
| O=C1c2ccccc2C(Nc2ccc(S(=O)(=O)N3CCCCC3)cc2)N1Cc1ccco1 (stereo not shown) | -22.7% |
| COc1ccc2c(c1OC)C(=O)OC2Nc1nc(-c2ccc(-c3ccccc3)cc2)cs1 (stereo not shown) | 17% |
| C=CCn1c(NCCc2ccccc2)nc2c1c(=O)n(C)c(=O)n2C | -1.17% |
| Cc1ccc(CCNC(=O)c2nc(CS(=O)(=O)c3ccc(Cl)cc3)no2)cc1 | 31.6% |
| CCC[N+]1(CC#CCC(c2ccccc2)c2ccccc2)CCCCC1.[Br-] | -66.7% |
| Cc1nc2ccccc2nc1N1CCOCC1 | 5.42% |
| C/C(=N/NC(N)=S)c1ccc(Br)s1 | 16.8% |
| CC(C)CNC(=S)NC(=O)c1ccc(F)cc1 | 5.45% |
| Cc1cc(NC(=O)CN2CCN(S(=O)(=O)c3ccc(Cl)cc3)CC2)no1 | -15.4% |
| COc1cccc(C(c2nnnn2Cc2ccccc2)N2CCN(C3CCCC3)CC2)c1OC.Cl (stereo not shown) | -32% |
| COC(=O)C(C)Oc1ccc2c(c1)O/C(=C\c1cccc(Br)c1)C2=O (stereo not shown) | -46.9% |
| COc1ccccc1CN(CC(=O)NCc1ccc2c(c1)OCO2)C(=O)c1ccc2c(c1)OCCO2 | -28.4% |
| O=C([O-])c1ccc(-[n+]2c(-c3ccccc3)cc(-c3ccccc3)cc2-c2ccccc2)cc1 | -0.807% |
| CCOC(=O)C1=C(O)C(=O)N(c2ccccc2)C1c1cccc([N+](=O)[O-])c1 (stereo not shown) | -26.7% |
